ssDAF12 agonist: activates DAF-12 receptor from parasite S. stercoralis | HEK293 ssDAF-12/GRIP1 lit1-tk-luc reporter, luminescence; % of 3 µM dafachronic acid response | activation, % at 6.8 µM | 1% of 370,000 active | AID 652126;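 active = activation above the mean over all tested compounds plus 3 SD, cut at about 0.9% in these data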;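 note: 0% = DMSO-only wells and 100% = 3 µM delta7-dafachronic acid wells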
hcDAF-12 act: H. contortus DAF-12 activation, primary screen; HEK293 hcDAF-12 lit1-tk-luc reporter, luminescence; 0% DMSO, 100% Δ7-dafachronic acid; activation, % at 6.8 µM; 1.4% of 370,000 active;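 active = activation above the mean of all tested compounds plus 3 SD, cut at about 5.5% in these data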;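 note: 100% = response to 3 µM Δ7-dafachronic acid high control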
DAX1 inh-1: DAX1 (NR0B1) inhibition, primary screen; HEK293T StAR-luciferase reporter, SF-1/DAX-1 repression relief; inhibition, % at 6.8 µM; 1.1% of 370,000 active; AID 652010;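 active = inhibition above the mean over all tested compounds plus 3 SD, cut at about 3.6% in these data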;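 note: 0% = DAX-1 cells with DMSO and 100% = cells lacking DAX-1 with DMSO; higher inhibition means more luminescence from relief of DAX-1 repression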
hgDAF12 agonist: activates the H. glycines DAF-12 receptor ligand-binding domain; AID 687014; 1.8% of 370,000 active; activation, % at 6.8 µM; HEK293 GAL4-hgDAF12 UAS-luciferase reporter, agonist luminescence; normalized to butyrate control;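 active = activation above a cutoff set at the mean of all screened compounds plus 3 SD, cut at about 10% in these data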;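 note: 0% = DMSO wells and 100% = sodium butyrate wells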
DAX1 inh-2: inhibitors of human orphan nuclear receptor DAX1 (NR0B1). inhibition, % at 6.75 µM. AID 504766. HEK293 Gal4-DAX1 luciferase reporter, luminescence. 0.99% of 340,000 active. P51843;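 active = inhibition above the mean over all tested compounds plus 3 SD, cut at about 4.2% in these data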;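 note: 0% = DAX1-transfected cells with DMSO and 100% = empty-vector control cells with DMSO; inhibition shows as a rise in luminescence from relieved DAX1 repression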
Target sequence (P51843 207-470 limits assumed): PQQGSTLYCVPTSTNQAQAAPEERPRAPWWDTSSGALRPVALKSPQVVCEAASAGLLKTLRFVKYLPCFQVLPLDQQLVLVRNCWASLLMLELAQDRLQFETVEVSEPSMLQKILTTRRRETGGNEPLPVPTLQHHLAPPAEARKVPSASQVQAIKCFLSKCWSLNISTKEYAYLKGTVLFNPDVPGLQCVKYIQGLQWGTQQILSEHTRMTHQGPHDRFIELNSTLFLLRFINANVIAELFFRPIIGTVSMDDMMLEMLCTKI
DAX1 inh confirm: NR0B1 (human) inhibition, confirmation; shares compounds with DAX1 inh-1; inhibition, % at 6.8 µM; AID 652134; HEK293T StAR-promoter luciferase reporter, SF-1/DAX-1 repression; 87% of 2,400 active;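 active = inhibition above the average of every tested compound plus 3 SD, cut at about 3.8% in these data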;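 note: 0% = DAX-1 cells with DMSO and 100% = no DAX-1 control cells with DMSO; active compounds raise luminescence by relieving repression of the StAR reporter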
Target sequence (P51843 whole entry, looked up): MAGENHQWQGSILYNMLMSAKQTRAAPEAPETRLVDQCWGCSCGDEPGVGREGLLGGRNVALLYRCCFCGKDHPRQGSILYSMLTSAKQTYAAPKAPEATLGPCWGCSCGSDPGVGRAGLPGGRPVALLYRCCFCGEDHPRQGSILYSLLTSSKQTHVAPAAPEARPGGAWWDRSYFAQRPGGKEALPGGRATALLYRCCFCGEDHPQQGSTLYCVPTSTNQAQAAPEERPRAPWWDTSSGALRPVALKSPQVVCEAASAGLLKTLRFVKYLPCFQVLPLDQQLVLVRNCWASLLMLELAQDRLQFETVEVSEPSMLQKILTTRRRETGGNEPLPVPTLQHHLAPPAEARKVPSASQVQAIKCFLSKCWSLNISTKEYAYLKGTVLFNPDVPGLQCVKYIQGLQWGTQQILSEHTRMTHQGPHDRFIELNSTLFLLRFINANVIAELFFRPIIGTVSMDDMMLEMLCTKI
SF1 AF2mut Luc: nonselective inhibitor or artifact in SF-1 mutant DAX1 counter-screen; AID 652136; HEK293 StAR-luciferase, SF-1 AF2 mutant, luminescence; inhibition, % at 6.8 µM; shares compounds with DAX1 inh-1; 78% of 2,400 active;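 active = inhibition above the mean of all tested compounds plus 3 SD, cut at about 3% in these data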;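 note: 0% = DAX-1 transfected cells with DMSO and 100% = cells without DAX-1 with DMSO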
LXR ag: activates human LXR-beta, counter-screen for hcDAF-12 agonists; shares compounds with hcDAF-12 act; HEK293 Gal4-LXR tk-luc reporter, luminescence, 24 h; normalized: DMSO 0%, positive control 100%; activation, % at 6.8 µM; 3,400 tested, under 10 active; AID 743027;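 active = mean percent activation of the reporter above a cutoff set as the average over tested compounds plus their standard deviation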
hcDAF12 conf: hcDAF-12 agonism, confirmation assay; HEK293 hcDAF-12 lit1-tk-luc reporter, luminescence; % of Δ7-dafachronic acid response; activation, % at 6.8 µM; AID 743032; shares compounds with hcDAF-12 act; 61% of 3,400 active;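 active = mean activation across triplicate tests above the threshold derived from the earlier primary screen, cut at about 5.5% in these data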;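 note: 0% = DMSO only wells and 100% = 3 µM Δ7-dafachronic acid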
hgDAF12 conf: hgDAF-12 agonism, confirmation assay. 80% of 3,300 active. shares compounds with hgDAF12 agonist. activation, % at 6.8 µM. AID 743050. HEK293 GAL4-hgDAF12 luciferase reporter, agonist mode; percent of butyrate response;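 active = mean activation over triplicate wells above the hit cutoff derived from the earlier primary screen, cut at about 11% in these data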;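 note: 0% = DMSO low control and 100% = 2 mM sodium butyrate high control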
LXRb DAF12 ctr: counter-screen for DAF-12 agonists: agonists of human LXR-beta | shares compounds with hgDAF12 agonist | HEK293 Gal4-LXR luciferase reporter, 24 h | activation, % at 6.8 µM | 3,300 tested, under 10 active;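 active = mean activation of the triplicate above a set limit carried over from the primary screen, none filed active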
Starred values were filed as active, the others as inactive; / = not tested or not shown. Compounds with a hit are over-represented: about 4.1% of the library has one in this group of screens.

SMILES	ssDAF12 agonist	hcDAF-12 act	DAX1 inh-1	hgDAF12 agonist	DAX1 inh-2	DAX1 inh confirm	SF1 AF2mut Luc	hgDAF12 conf	LXRb DAF12 ctr	others
N#Cc1ccccc1OCC(=O)Nc1ccc2c(c1)OCO2	0	2	5.9*	20*	4	6.5*	4.0*	13*	0
CC(=O)Oc1ccc2c(=O)c(-c3ccccc3)coc2c1	-1	2	5.9*	13*	0	6.5*	4.0*	10	0
Cc1ccc(C2=NN3C(C2)c2ccccc2OC32C(=O)Nc3ccccc32)cc1 (stereo unspecified)	2.2*	19*	5.3*	25*	2	9.9*	9.4*	20*	1	LXR ag=1;hcDAF12 conf=8.3*
c1ccc(CCNc2nc3ccccc3n3nnnc23)cc1	-1	1	0	2	1	/	/	/	/
COCCCNC(=O)c1cc2c(-c3ccc(Cl)cc3)nn(C)c2s1	0	4	0	0	1	/	/	/	/
CN(C(=O)/C=C/c1cnc2ccccc2c1)C1CCCCC1	0.9*	8.1*	7.8*	17*	-1	17*	9.9*	15*	1	LXR ag=1;hcDAF12 conf=6.3*
O=C(Nc1ccccc1Br)C(=O)N1CCCC1	0	1	1	6	1	/	/	/	/
COC(=O)[C@]12C[C@H](CC(=O)NCCCCc3ccccc3)C(=O)N(Cc3ccc4c(c3)OCO4)C1=C[C@H](COCc1ccccc1)O[C@@H]2C	0	1	-1	1	/	/	/	/	/
O=C(Nc1cccc(Cl)c1)Nc1ccccc1C(=O)O	-1	5	4.7*	14*	-1	11*	7.6*	15*	1
C[C@H](O)[C@@H]1CN2CCc3ccc(-c4ccc5c(c4)OCO5)cc3[C@@H]2C[C@@H]1N(C)CC1CCCCC1	-1	-1	-1	3	/	/	/	/	/
Cc1cccc(-n2ncc3c(NC(C)C)ncnc32)c1	0	1	6.6*	17*	1	11*	8.2*	18*	1
Cc1nn(CC(=O)NCc2ccccc2Cl)c(C)c1[N+](=O)[O-]	-1	-1	1	1	0	/	/	/	/
CCn1c(C)cc(/C=C2/SC(=O)N(C(C)C(=O)OC)C2=O)c1C (stereo unspecified)	0	0	1	6	0	/	/	/	/
COc1cccc(OCc2cc(C(=O)NC3CCOCC3)no2)c1	-1	3	3	7	1	/	/	/	/
O=C1Nc2ccccc2N(C(=O)c2ccc3ccccc3c2)C1c1nc2ccccc2[nH]1 (stereo unspecified)	1.8*	6.7*	13*	27*	/	3	2.9*	10	0	LXR ag=0;hcDAF12 conf=1
CCOc1ccc2nc(NC(=O)CS(=O)(=O)c3ccccc3)sc2c1	-1	0	1	4	1	/	/	/	/
CCCC(=O)Nc1ccc(-c2nc3cc(C)c(C)cc3o2)cc1	1.6*	5	5.5*	13*	2	14*	8.7*	16*	1
O=C(Nc1cccc(O)c1)c1cc(-c2ccc3c(c2)OCO3)on1	-1	3	2	7	-5	/	/	/	/
Cc1nnc(SCC(=O)N2CCOCC2)s1	-1	-1	0	2	1	/	/	/	/
Oc1ccccc1C=NNc1nc2ccccc2s1	3.0*	16*	5.5*	22*	4.4*	11*	8.6*	19*	1	LXR ag=2;hcDAF12 conf=17*
CN(C)/C=C/C(=O)c1ccc(Cl)cc1	-2	-1	1	1	-1	/	/	/	/
Cn1c(C(=O)Nc2ccc3c(c2)OCCO3)cc2sccc21	1.2*	9.7*	6.9*	15*	2	8.8*	6.8*	18*	1	LXR ag=1;hcDAF12 conf=5
Cc1ccc(C)c(NC(=O)Cn2ccn(-c3ccc4c(c3)OCO4)c(=O)c2=O)c1	-1	2	0	0	1	/	/	/	/
Cc1ccc(NC(=O)c2cc(=O)[nH]c3ccccc23)cc1	-1	1	0	0	0	/	/	/	/
Cn1c(=N)n(CC(=O)c2cccs2)c2ccccc21	1	15*	6.0*	17*	4	4.3*	4.0*	13*	0	LXR ag=1;hcDAF12 conf=9.5*
SMILES	ssDAF12 agonist	hcDAF-12 act	DAX1 inh-1	hgDAF12 agonist	DAX1 inh-2	DAX1 inh confirm	SF1 AF2mut Luc	hgDAF12 conf	LXRb DAF12 ctr	others
COc1cccc(C(=O)Nc2nnc(-c3ccccc3)s2)c1OC	0	7.0*	5.5*	19*	1	7.6*	4.0*	14*	1	LXR ag=1;hcDAF12 conf=4
COc1ccc(NC(=O)c2ccc3c(c2)N(C)CCS3)cc1	1	5	7.3*	24*	1	12*	7.5*	19*	1
COc1ccc(CNC(=O)Cc2csc(NC(=O)Nc3ccccc3OC)n2)cc1	-2	-1	-3	-2	-2	/	/	/	/
Cc1occc1-c1nnc(SCC(=O)N2CCCCC2C)o1 (stereo unspecified)	-1	0	0	-2	-1	/	/	/	/
Cc1cc(C(=O)CSc2nncs2)c(C)n1Cc1ccco1	0	5	4.8*	16*	-2	9.8*	5.3*	13*	1
COC(=O)[C@]12C[C@H](CC(=O)N3CCC(c4ccccc4)CC3)C(=O)N(Cc3ccccc3)C1=C[C@H](C(C)C)O[C@@H]2C1CC1	-1	0	0	1	/	/	/	/	/
COc1ccc(-c2ccc3ccccc3n2)cc1	1	9.6*	12*	24*	-1	20*	8.7*	17*	1	LXR ag=2;hcDAF12 conf=11*
CCOC(=O)N1CCN(C(=O)C[C@H]2C[C@@]3(C(=O)OC)C(=C[C@H](C(C)C)O[C@@H]3C3CC3)N(Cc3ccco3)C2=O)CC1	-1	-2	-1	-2	/	/	/	/	/
COc1cccc(CCNC(=O)c2cc(COc3ccc(C)c(C)c3)on2)c1OC	0	4	4.6*	14*	4.4*	7.8*	3.4*	16*	1
Cc1cc2c(cc1C)NC(=O)C(C)CN2 (stereo unspecified)	3.0*	12*	5.7*	20*	3	16*	7.9*	14*	1	LXR ag=2;hcDAF12 conf=11*
COC(=O)c1ccc(N=NN2CCCCCC2)cc1	0	0	3	10	2	/	/	/	/
COc1ccccc1Nc1nc(-c2cccc([N+](=O)[O-])c2)cs1	0	0	0	1	1	/	/	/	/
O=S(=O)(c1ccccc1)N1CCN(CC2CC3C=CC2C3)CC1 (stereo unspecified)	-2	-1	0	-1	-1	/	/	/	/
CCc1nc2ccc(C(=O)NCCc3c[nH]c4ccccc34)cn2c1N(C=O)CCC(C)C	0	0	2	3	/	/	/	/	/
